These results are taken from PubChem BioAssay.

Active and inactive are the calls of the source.

Assay [1] concerns Plasmodium falciparum Sir2 (PF13_0152, Sir2A). The experiment in a line: pfSir2 binders on small-molecule microarrays, primary screen, biochemical, small-molecule microarray, 635 nm fluorescence (AID 1098).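 Also: score merges spot fluorescence intensity with its signal-to-noise ratio.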 As to conditions: small-molecule microarray binding, fluorescence 635 nm; higher = more signal.
Assay [2] can be described thus: small-molecule microarray binders of probe aDKK1, primary screen, biochemical, biotinylated probe, 635/667 nm fluorescence (AID 1099).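 Also: score merges 667nm spot fluorescence with signal to noise across triplicate slides.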 As to conditions: higher = more signal.
Assay [3] is described as follows: small-molecule microarray binders of probe aCHRDL2, primary screen, biochemical, biotinylated probe, 635/667 nm fluorescence (AID 1100). The settings on record: higher = more signal.
The nature of assay [4]: splicing luciferase reporter signal modulators, primary screen, spliceosome inhibition project, cell-based, HEK293, splice +/- reporter (AID 1101).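 Also: HEK293 cells carrying a splicing-competent luciferase reporter gene; test concentration not given here.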 As to conditions: luminescence, 24 h, higher = more signal, called active from +8 up or from −8 down. (In general: A reporter such as luciferase makes a cellular process visible.)
Assay [5] concerns the target Fibroblast growth factor 10 (Homo sapiens) (UniProt O15520). As to the kind of experiment: FGF10 binders on small-molecule microarrays, primary screen, biochemical, small-molecule microarray, 635 nm fluorescence (AID 1102). The settings on record: FGF10 binding, fluorescence 635 nm, higher = more signal.
Assay [6] deals with glycogen synthase kinase-3 (GSK3A per assay name; protocol says GSK3B). As to the kind of experiment: GSK3 binders on small-molecule microarrays, primary screen, biochemical, small-molecule microarray, 635 nm fluorescence, GSK3A (AID 1103). Also: the record names both GSK3A and GSK3B. The settings on record: small-molecule microarray binding, fluorescence 635 nm; higher = more signal.
In assay [7] the target is Epidermal growth factor receptor (Homo sapiens) (UniProt P00533). As to the kind of experiment: EGFR binders on small-molecule microarrays, primary screen, biochemical, small-molecule microarray, 635 nm fluorescence (AID 1104).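 Also: score merges 667 nm emission intensity with spot signal to noise over triplicate slides.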 As to conditions: EGFR binding, higher = more signal.
Epidermal growth factor receptor (Homo sapiens), sequence (P00533 whole entry, looked up): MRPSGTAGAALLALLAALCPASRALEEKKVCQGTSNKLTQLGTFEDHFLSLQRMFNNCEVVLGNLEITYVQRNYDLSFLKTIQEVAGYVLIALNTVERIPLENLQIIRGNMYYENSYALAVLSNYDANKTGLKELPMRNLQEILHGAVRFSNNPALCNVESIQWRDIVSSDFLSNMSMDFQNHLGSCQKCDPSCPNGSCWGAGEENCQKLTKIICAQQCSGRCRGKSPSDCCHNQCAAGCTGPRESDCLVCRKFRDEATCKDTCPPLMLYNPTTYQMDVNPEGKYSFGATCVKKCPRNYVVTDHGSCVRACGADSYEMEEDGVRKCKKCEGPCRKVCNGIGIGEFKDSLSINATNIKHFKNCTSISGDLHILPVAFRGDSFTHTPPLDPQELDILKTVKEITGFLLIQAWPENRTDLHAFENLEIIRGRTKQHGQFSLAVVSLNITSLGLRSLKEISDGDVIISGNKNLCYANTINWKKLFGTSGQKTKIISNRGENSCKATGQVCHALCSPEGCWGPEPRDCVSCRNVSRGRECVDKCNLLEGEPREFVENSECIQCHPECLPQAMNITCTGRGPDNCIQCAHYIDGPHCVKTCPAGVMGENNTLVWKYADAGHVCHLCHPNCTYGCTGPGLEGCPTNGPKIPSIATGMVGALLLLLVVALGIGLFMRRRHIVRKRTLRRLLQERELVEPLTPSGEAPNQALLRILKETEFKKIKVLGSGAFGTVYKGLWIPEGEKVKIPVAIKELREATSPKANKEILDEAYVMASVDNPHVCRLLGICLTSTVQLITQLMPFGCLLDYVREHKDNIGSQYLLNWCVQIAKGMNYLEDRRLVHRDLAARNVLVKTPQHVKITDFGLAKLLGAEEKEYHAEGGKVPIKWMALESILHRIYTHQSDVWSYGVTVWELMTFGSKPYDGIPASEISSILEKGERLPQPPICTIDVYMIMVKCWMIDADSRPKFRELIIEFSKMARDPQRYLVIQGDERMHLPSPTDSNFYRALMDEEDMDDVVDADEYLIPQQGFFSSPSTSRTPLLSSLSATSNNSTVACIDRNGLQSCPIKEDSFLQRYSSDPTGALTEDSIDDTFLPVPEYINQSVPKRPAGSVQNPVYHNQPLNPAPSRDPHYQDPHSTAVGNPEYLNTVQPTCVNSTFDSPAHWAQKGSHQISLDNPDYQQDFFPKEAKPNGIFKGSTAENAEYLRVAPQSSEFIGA
Assay [8] addresses Follistatin-related protein 3 (Homo sapiens) (UniProt O95633). As to the kind of experiment: FSTL3 binders on small-molecule microarrays, primary screen, biochemical, small-molecule microarray, 635 nm fluorescence (AID 1105).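 Also: score merges emission near 667 nm and signal to noise per printed spot across three slides.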 The settings on record: FSTL3 binding, higher = more signal.
Assay [9] concerns the target Dickkopf-related protein 1 (Homo sapiens) (UniProt O94907). The experiment in a line: DKK1 binders on small-molecule microarrays, primary screen, biochemical, small-molecule microarray, 635 nm fluorescence scan (AID 1106).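 Also: score merges emission near 667 nm with signal to noise over three replicate slides.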 The settings on record: DKK1 binding, higher = more signal.
For assay [10], the system named is Inhibin beta A chain (activin A). The experiment in a line: INHBA (activin A) binders on microarrays, primary screen, biochemical, small-molecule microarray, 635 nm fluorescence scan (AID 1107).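 Also: mouse activin A protein probed at 4.33 µg/mL on printed slides; score merges bound-protein fluorescence near 667 nm with spot signal-to-noise.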 The settings on record: small-molecule microarray binding, higher = more signal.
In assay [11] the test system is Human papillomavirus type 1a protein E7 (residues 44-93). As to the kind of experiment: HPV1a E7 fragment binders on microarrays, primary screen, biochemical, small-molecule microarray, residues 44-93, 635 nm fluorescence (AID 1108).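 Also: E7 fragment applied at 1 µg/mL in TBST for 1 h at 4 C; score combines spot fluorescence with its signal to noise ratio.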 The settings on record: small-molecule microarray binding, fluorescence 635 nm; higher = more signal.
Assay [12] in a line: modulators of HCV replicon luciferase signal, primary screen, HCV replication inhibitor project, Huh7 cells, luciferase reporter (AID 1109).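 Also: huh7 hepatoma cells harbouring a luciferase neomycin HCV replicon reporter; luciferase luminescence as measure of HCV replicon replication; test concentration not given here.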 The settings on record: 48 h, higher = more signal. A general note: Replicon systems follow genome replication, usually without infectious particles.
In assay [13] the target is Left-right determination factor 2 (Homo sapiens) (UniProt O00292). As to the kind of experiment: LEFTY2 binders on small-molecule microarrays, primary screen, biochemical, small-molecule microarray, 635 nm fluorescence scan (AID 1110). As to conditions: LEFTY2 binding, higher = more signal.
Left-right determination factor 2 (Homo sapiens), sequence (O00292 whole entry, looked up): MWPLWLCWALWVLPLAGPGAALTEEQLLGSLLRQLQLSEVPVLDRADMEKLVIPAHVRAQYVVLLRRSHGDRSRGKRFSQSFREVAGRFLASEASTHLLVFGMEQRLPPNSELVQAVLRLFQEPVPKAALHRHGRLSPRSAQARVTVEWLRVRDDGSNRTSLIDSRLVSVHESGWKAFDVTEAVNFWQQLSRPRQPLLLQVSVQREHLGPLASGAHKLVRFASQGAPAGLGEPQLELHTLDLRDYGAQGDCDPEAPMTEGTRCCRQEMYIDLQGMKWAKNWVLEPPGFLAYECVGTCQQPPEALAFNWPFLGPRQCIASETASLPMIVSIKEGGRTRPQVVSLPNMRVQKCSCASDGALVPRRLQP
For assay [14], the target named is Calmodulin-1 (Homo sapiens) (UniProt P0DP23). The experiment in a line: CALM1 binders on microarrays, EGTA buffer, profiling panel, biochemical, small-molecule microarray, Cy5-labelled CALM1 (AID 1111).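 Also: labelled calmodulin applied in Tris saline Tween buffer holding calcium plus EGTA and DTT.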 The settings on record: Cy5-CALM1 binding fluorescence, higher = more signal.
The target is the same in assay [15]. The experiment in a line: calcium-bound CALM1 binders on microarrays, profiling panel, artefact control for SMM control-protein annotation, biochemical, small-molecule microarray, Cy5-labelled CALM1, plus calcium (AID 1112).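 Also: score merges spot fluorescence with signal to noise from triplicate slides.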 As to conditions: Cy5-CALM1 binding fluorescence, higher = more signal.
The nature of assay [16]: small-molecule microarray binders of probe aWnt5a, primary screen, biochemical, biotinylated probe, 635/667 nm fluorescence (AID 1113).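 Also: score merges 667 nm fluorescence intensity with signal-to-noise per printed feature.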 As to conditions: higher = more signal.
The nature of assay [17]: small-molecule microarray binders of probe aShh, primary screen, biochemical, biotinylated probe, 635/667 nm fluorescence (AID 1114).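 Also: probe is biotin-labelled aShh protein from a stem cell growth factor screen; measures binding of labelled protein to compounds printed on the slide; score merges feature fluorescence at 667 nm with signal-to-noise.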 As to conditions: higher = more signal.
Assay [18] is described as follows: small-molecule microarray binders of probe aNog, primary screen, biochemical, biotinylated probe, 635/667 nm fluorescence (AID 1115).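 Also: probe is biotinylated aNog protein used at 0.15 µg/mL for 1 h at 4 C; z-score combines 667 nm fluorescence of each spot with its signal to noise.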 The settings on record: higher = more signal.
The target of assay [19] is Torsin-1A-interacting protein 1 (Homo sapiens) (UniProt Q5JTV8). The experiment in a line: LAP1 binders from COS7 cell lysate, primary screen, small-molecule microarray, 635/667 nm fluorescence (AID 1116). As to conditions: COS7-hLAP1 lysate binding, 635 nm fluorescence, higher = more signal.
Torsin-1A-interacting protein 1 (Homo sapiens), sequence (Q5JTV8 whole entry, looked up): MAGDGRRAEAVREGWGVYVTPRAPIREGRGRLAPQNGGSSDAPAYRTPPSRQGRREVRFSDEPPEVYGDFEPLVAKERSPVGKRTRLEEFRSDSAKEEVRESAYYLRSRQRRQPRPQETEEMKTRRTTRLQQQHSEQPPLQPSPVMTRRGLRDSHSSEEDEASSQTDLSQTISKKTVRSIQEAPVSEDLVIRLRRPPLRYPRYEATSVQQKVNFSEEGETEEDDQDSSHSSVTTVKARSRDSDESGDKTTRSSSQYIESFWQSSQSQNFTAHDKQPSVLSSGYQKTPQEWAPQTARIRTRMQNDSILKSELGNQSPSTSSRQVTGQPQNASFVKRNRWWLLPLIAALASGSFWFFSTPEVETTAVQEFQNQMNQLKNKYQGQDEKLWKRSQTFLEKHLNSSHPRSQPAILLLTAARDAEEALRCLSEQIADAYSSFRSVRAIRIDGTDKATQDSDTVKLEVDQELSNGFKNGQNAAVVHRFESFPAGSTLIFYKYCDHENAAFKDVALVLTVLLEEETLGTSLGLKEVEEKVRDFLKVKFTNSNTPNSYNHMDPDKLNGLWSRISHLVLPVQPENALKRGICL
For assay [20], the target named is Alpha-bungarotoxin (Bungarus multicinctus) (UniProt P60615). As to the kind of experiment: alpha-bungarotoxin binders on microarray, profiling panel, artefact control for SMM control protein annotation, biochemical, small-molecule microarray, Alexa647 label, 635/667 nm fluorescence (AID 1117). As to conditions: alpha-BTX-A647 binding fluorescence, higher = more signal.
Alpha-bungarotoxin (Bungarus multicinctus), sequence (P60615 whole entry, looked up): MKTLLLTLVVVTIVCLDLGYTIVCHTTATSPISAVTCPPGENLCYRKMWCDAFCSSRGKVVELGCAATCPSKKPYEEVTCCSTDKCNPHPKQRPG

Follistatin-related protein 3 (Homo sapiens), sequence (O95633 whole entry, looked up): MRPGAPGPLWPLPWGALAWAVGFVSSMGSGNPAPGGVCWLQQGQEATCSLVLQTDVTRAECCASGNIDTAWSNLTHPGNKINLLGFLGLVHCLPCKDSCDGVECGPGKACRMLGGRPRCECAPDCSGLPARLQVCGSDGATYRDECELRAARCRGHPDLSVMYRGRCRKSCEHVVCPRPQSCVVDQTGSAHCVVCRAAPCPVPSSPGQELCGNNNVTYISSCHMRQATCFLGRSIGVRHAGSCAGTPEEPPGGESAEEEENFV
Fibroblast growth factor 10 (Homo sapiens), sequence (O15520 whole entry, looked up): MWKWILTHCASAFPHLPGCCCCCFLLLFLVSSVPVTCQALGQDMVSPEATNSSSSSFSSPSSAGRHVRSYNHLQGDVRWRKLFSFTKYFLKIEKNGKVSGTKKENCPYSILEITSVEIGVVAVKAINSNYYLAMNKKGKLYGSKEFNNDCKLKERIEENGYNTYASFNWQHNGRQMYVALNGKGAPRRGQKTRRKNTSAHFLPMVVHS
Dickkopf-related protein 1 (Homo sapiens), sequence (O94907 whole entry, looked up): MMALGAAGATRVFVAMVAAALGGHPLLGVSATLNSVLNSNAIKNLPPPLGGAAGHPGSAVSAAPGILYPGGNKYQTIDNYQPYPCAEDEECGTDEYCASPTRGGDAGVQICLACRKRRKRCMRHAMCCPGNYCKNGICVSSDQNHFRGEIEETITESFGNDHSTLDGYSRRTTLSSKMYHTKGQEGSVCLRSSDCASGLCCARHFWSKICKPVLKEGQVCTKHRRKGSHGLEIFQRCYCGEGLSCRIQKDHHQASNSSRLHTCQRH

In the case of `COCCOC(=O)N1C(=O)[C@@]2(c3ccccc31)[C@H](c1ccc(O)cc1)N1[C@H](c3ccccc3)[C@H](c3ccccc3)OC(=O)[C@H]1[C@@H]2C(=O)N1CCCCCCC1`, the composite z-score in assay [1] turned out to be 1.81; in [2], 2.94; in assay [3], 1.68; in assay [5], 1.39; in [6], 1.37; in assay [7] it was 1.76. Moreover, the composite z-score was 1.69 in assay [8]; 2.31 in assay [9]; 1.96 in [10]; 1.34 in assay [11]; 1.51 in assay [13]; 2.52 in assay [14]. For the same molecule, the composite z-score in assay [15] was found to be 1.34; in [16] it was 0.65; in assay [17], 3.03; in assay [18] it was 3.42; in [19], 4.5; in [20], 3.04. Also, the z-score was -0.682 (inactive) in assay [4] and -2.23 in assay [12].

For the molecule `C=C(C)[C@@H]1CC=C(C(O)C2C=CC3C(=O)N(c4ccccc4)C(=O)C3N2Nc2ccc([N+](=O)[O-])cc2)CC1` (stereo not given in full), the composite z-score was -0.0606 in assay [1]; 0.32 in assay [2]; 0.822 in [3]; 1.27 in assay [5]; 1.31 in assay [6]; 0.613 in assay [7]. Besides, the composite z-score is 1.44 in [8]; -0.103 in assay [9]; 0.883 in assay [10]; 1.46 in assay [11]; 1.26 in [13]; -0.0515 in assay [14]. Further, the composite z-score in assay [15] was 0.261; in assay [16] it was -0.0222; in assay [17] it was -0.0119; in assay [18] it was 1.24; in [19], -0.151; in assay [20] it was 0.839. Besides, the z-score in assay [4] was -0.682 (inactive); in [12], -0.315.

Regarding `O=C(N1CCOCC1)[C@@]1(Cc2ccccc2)COC(c2ccc(OCCCO)cc2)=N1`, the composite z-score was 0.666 in assay [1]; 1.23 in assay [2]; 0.84 in [3]; 0.132 in [5]; 0.983 in assay [6]; -0.309 in assay [7]. Moreover, the composite z-score in assay [8] is -0.65; in [9] it was -0.161; in assay [10], 0.573; in assay [11] it was 1.44; in [13] it was -0.571; in assay [14], 1.16. The composite z-score in [15] is 0.83; in [16], -0.0161; in assay [17] it was -0.288; in [18], -0.221; in [19] it was 1.38; in assay [20], 2.35. Moreover, the z-score in assay [4] was -0.694 (inactive); in assay [12], -1.95.

As for `COc1ccc(NN2C(C(O)c3ccc(I)cc3)C=CC3C(=O)N(C4CCCCC4)C(=O)C32)cc1` (stereo not given), the composite z-score in assay [1] turned out to be 0.404; in assay [2], 0.519; in assay [3] it was 0.792; in assay [5] it was 1.33; in assay [6] it was 1.31; in assay [7], 0.479. For the same molecule, the composite z-score in assay [8] turned out to be 1.46; in assay [9], 0.0284; in assay [10] it was 0.504; in assay [11], 1.43; in [13], 0.349; in assay [14], 1.21. Moreover, the composite z-score in assay [15] was 0.679; in [16], 0.18; in [17], -0.147; in assay [18], 0.261; in assay [19], 0.811; in [20] it was 1.45. Also, the z-score in assay [4] was 0.293 (inactive); in assay [12] it was -2.6.

Take `COC(=O)C[C@H]1O[C@@]2(C[C@@H]1[Si](C)(C)C)C(=O)N(C)c1ccccc12`: the composite z-score was 0.0786 in [1]; -0.251 in assay [2]; -0.52 in [3]; 0.955 in assay [5]; 0.59 in assay [6]; 0.559 in assay [7]. Also, the composite z-score is 0.612 in [8]; 0.525 in [9]; -1.08 in assay [10]; 1.06 in assay [11]; 0.392 in assay [13]; -0.197 in [14]. Moreover, the composite z-score in assay [15] was -0.273; in assay [16], -0.0643; in assay [17], -0.362; in assay [18] it was 0.273; in assay [19], -0.116; in assay [20] it was 0.586. Moreover, the values for the z-score in assay [4] and in assay [12] were -0.662 (inactive) and -0.83, respectively.
